Screens: PubChem BioAssay, National Center for Advancing Translational Sciences (NCATS)
In the library only some 7.4% were active in any assay of this set; here they are far more common.
Luciferase inh = blocks purified firefly luciferase enzyme activity | P08659 | purified P. pyralis luciferase, luminescence, biochemical | Potency, µM (series often up to 115 µM), hits mostly inhibitors | actives 2.5% (n = 76,000); further: nearly all actives have a fitted effect of over 65% in size
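Luminescence read by CCD imager after adding enzyme (10nM final) to wells holding compound, titrated in qHTS. Substrates 10uM each D-luciferin and ATP; buffer 50mM Tris acetate pH 7.5, 10mM Mg acetate, Tween-20, BSA.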
NIH3T3 tox = cytotoxic compounds in NIH 3T3 cells; NIH 3T3 viability, CellTiter-Glo ATP luminescence, 48-72 h; Potency, µM (top dose mostly 96.7 µM), most hits filed as inhibitors; actives 4.3% (n = 94,000); AID 1345082; further: nearly all actives have a fitted effect of over 55% in size
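NIH 3T3 cells at 400 cells/well received 23 nL of compound by pintool and were incubated 48 or 72 h at 37 °C. Viability was read as ATP-coupled CellTiter-Glo luminescence.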
SNCA expr inh = inhibitors of alpha-synuclein (SNCA) gene expression; HEK-293 SNCA-luciferase knock-in, luminescence, 24 h; Potency, µM (doses to about 57.2 µM), usual class: inhibitors; actives 0.17% (n = 140,000); further: nearly all actives have a fitted effect of over 45% in size
HEK293 viab = reduces viability of HEK-293 SNCA reporter cells. HEK-293-SNCA-luc viability, GF-AFC fluorescence, 24 h. Potency, µM (doses to about 57.1 µM), actives largely listed as cytotoxic. actives 0.12% (n = 150,000); further: nearly all actives have a fitted effect of over 30% in size
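Cytotoxicity counterscreen: after 24 h compound treatment of genome-edited SNCA-luciferase HEK-293 cells, live-cell protease substrate GF-AFC read by fluorescence after 30 min; activity scaled between DMSO (0%) and medium-only (-100%), curves Hill-fitted.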
HEK293 tox = cytotoxic compounds in HEK 293 cells | actives 6.6% (n = 94,000) | AID 1345083 | HEK 293 viability, ATP luminescence (CellTiter-Glo), 48-72 h | Potency, µM (highest dose often 115 µM), most hits filed as inhibitors; further: nearly all actives have a fitted effect of over 60% in size
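qHTS cytotoxicity; HEK 293, 250 cells/well; compound pinned; 48 or 72 hr, 37 degree Celsius, 5% CO2, 95% humidity; CellTiter-Glo, 10 min RT; luminescence (ATP).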
NPR1 antag = blocks ANP-stimulated signaling of human Npr1 receptor | P16066 | HEK293 hNpr1 GloSensor cGMP, ANP-stimulated luminescence | Potency, µM (top dose mostly 46.3 µM), hits mostly inhibitors | actives 1.6% (n = 76,000) | AID 1347048; calls by dose curve; further: nearly all actives have a fitted effect of over 60% in size
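Compound pre-incubated 30 min at room temperature on GloSensor-loaded HEK293 cells stably carrying hNpr1 and the pGS-40F cGMP biosensor. Stimulation uses hNppA at 0.1 nM final; luminescence is taken at baseline and 20 min post-agonist.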
NPR1 antag cnf = confirmation of human Npr1 natriuretic peptide receptor antagonists; shares compounds with NPR1 antag; HEK293 hNpr1 cGMP GloSensor luminescence, ANP-stimulated; Potency, µM (doses to about 57.6 µM), actives largely listed as inhibitors; actives 76% (n = 1,400); calls by dose curve; further: nearly all actives have a fitted effect of over 70% in size
NPR2 antag = antagonizes human Npr2, subtype selectivity check; Potency, µM (doses to about 57.6 µM), most hits filed as inhibitors; actives 67% (n = 1,400); shares compounds with NPR1 antag; AID 1347046; HEK293 hNpr2 GloSensor cGMP luminescence, CNP-stimulated; calls by dose curve; further: nearly all actives have a fitted effect of over 70% in size
Target sequence (P20594 whole entry, looked up): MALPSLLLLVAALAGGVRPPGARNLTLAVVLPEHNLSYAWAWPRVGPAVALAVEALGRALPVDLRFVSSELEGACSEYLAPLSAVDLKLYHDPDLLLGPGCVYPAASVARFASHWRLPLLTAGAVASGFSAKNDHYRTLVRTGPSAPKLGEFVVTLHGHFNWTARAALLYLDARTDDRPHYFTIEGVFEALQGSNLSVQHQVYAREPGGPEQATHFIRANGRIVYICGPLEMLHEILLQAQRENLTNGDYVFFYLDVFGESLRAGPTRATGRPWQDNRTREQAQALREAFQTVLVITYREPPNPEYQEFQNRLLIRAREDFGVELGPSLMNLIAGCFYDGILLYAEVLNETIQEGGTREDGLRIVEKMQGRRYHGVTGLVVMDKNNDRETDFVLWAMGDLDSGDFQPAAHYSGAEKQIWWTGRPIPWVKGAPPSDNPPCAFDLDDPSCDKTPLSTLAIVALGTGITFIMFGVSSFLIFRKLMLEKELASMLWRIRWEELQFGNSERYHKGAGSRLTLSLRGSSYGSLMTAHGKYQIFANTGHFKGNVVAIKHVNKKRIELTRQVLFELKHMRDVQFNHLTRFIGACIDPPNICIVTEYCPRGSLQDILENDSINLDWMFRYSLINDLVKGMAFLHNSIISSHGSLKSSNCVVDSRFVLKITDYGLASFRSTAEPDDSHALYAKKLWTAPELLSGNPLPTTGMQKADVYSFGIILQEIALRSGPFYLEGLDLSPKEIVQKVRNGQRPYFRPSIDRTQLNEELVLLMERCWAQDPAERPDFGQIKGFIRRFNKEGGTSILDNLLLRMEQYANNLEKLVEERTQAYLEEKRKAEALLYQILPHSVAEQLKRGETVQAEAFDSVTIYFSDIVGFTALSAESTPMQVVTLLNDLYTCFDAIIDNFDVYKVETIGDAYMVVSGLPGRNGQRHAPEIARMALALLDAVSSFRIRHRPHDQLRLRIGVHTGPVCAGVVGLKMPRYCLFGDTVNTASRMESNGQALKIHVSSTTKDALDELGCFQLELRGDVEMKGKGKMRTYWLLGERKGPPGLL
FLuc inh counter = counter-screen for Npr1 antagonists: firefly luciferase inhibitors; AID 1347047; actives 0.7% (n = 1,400); shares compounds with NPR1 antag; Potency, µM (doses to about 57.6 µM), most hits filed as inhibitors; purified FLuc enzyme, luminescence, Km substrate
GloSensor cGMP = control cell line activity, Npr1 antagonist counter-screen. HEK293 GloSensor cGMP, SNP-stimulated, luminescence. AID 1347051. Potency, µM (series often up to 57.6 µM), actives largely listed as inhibitors. actives 69% (n = 1,400). shares compounds with NPR1 antag; calls by dose curve; further: nearly all actives have a fitted effect of over 70% in size
Hits are given with their value; - = inactive; ? = inconclusive; . = no result given; [ ] = another dose, or the depositor's remark. Unless noted, the call rests on the fitted dose curve; in most records, active means well fitted curve in the direction sought with a large enough effect; inconclusive means small, poorly fitted or top-dose-only effect, or another doubt; inactive means no such curve, though single readings can be large; an effect the other way counts as inactive or inconclusive.

SMILES | Luciferase inh | NIH3T3 tox | SNCA expr inh | HEK293 viab | HEK293 tox | NPR1 antag | NPR1 antag cnf | NPR2 antag | FLuc inh counter | GloSensor cGMP
CC1=C[C@@H](CNC(=O)C2CC2)[C@H](C(C)C)C[C@H]1Cc1nc2ccccc2n1C | - | 100µM | ? | ? | 45µM | 25µM | 31µM | 35µM | - | 25µM
O=C(Nc1cccnc1)c1cc(-c2ccccc2F)cc2c1OCCN2Cc1cccnc1 | - | 40µM | ? | ? | ? | ? | ? | 31µM | - | -
Cn1ncc2c(C(=O)NCC(F)F)cc(-c3ccccc3F)nc21 | . | ? | . | . | - | . | . | . | . | .
Cc1cc(C)n(-c2cccc(CN3CCN(C4CCNC4)CC3)c2)n1 (stereo not given) | - | - | - | - | - | - | . | . | . | .
COc1cccc(CCC(=O)N2CCC(Cc3nc(-c4ccc(F)cc4)no3)CC2)c1 | - | ? | - | - | ? | 11µM | 14µM | 17µM | - | 11µM
COc1ccc(CC(=O)NC2CCN(c3cc(-c4ccc(F)cc4)[nH]n3)C2)cc1OC (stereo not given) | - | ? | - | - | ? | 12.6µM | 21.7µM | 21.7µM | - | 24.3µM
CC(=O)NCc1nnc2n1C(C(=O)Nc1ccc(C)cc1)CC2 (stereo not given) | . | - | - | -[12.5 µM] | - | . | . | . | . | .
COc1cccc(CNC(=O)c2cc(-c3ccsc3)c3nncn3n2)c1 | . | ? | - | - | ? | . | . | . | . | .
COc1ccc(-n2nc(C3CCN(Cc4cccc5ccccc45)CC3)[nH]c2=O)cc1 | - | ? | - | - | ? | 11µM | 24µM | 24µM | - | 27µM
FC(F)(F)c1ccc(CN2CCC3(CC2)CC(c2cccnc2)=NO3)cc1 | - | ? | ? | - | ? | 2.5µM | 6.9µM | 11µM | - | 6.1µM
O=C(Cc1c[nH]c2ncc(-c3cn[nH]c3)cc12)NCc1cccnc1 | - | ? | - | - | - | - | . | . | . | .
COc1ccc(-c2cc(N3CCCN(C(=O)Cc4ccc(C)cc4)CC3)n[nH]2)cc1 | - | ? | - | - | ? | ? | . | . | . | .
COc1ncccc1-c1cnc2[nH]cc(CC(=O)NCc3ccco3)c2c1 | - | ? | - | - | ? | ? | . | . | . | .
CC(C)N1CCN(C(=O)c2cc3n(n2)CC(c2ccc(Br)cc2)OC3)CC1 (stereo not given) | - | ? | ? | - | ? | ? | ? | ? | - | ?
CC(C)(Oc1nn(Cc2cccc(Cl)c2)c2ccccc12)C(=O)NCCc1cnc[nH]1 | - | ? | - | ? | ? | 22µM | 28µM | 25µM | - | 25µM
O=C(c1cccc(F)c1)N1CCC(Cc2nc(-c3ccccc3)no2)CC1 | - | ? | ? | - | ? | 6.3µM | 6.9µM | 9.7µM | - | 6.9µM
CN1CC(=O)N(C2CCNC2)Cc2c1ncnc2N1CC[C@H](N(C)C)C1 (stereo not given in full) | . | - | - | - | - | . | - | - | - | -
O=C(Cc1c[nH]c2ncc(-c3ccc(F)cc3)cc12)NCc1cccnc1 | ? | ? | - | - | ? | ? | . | . | . | .
COc1cccc(C(=O)N2CCC(Cc3nc(C(C)C)no3)CC2)c1 | - | ? | - | - | ? | - | . | . | . | .
COc1ccc(-c2cc(N3CCC(NC(=O)Cc4cccc(OC)c4)CC3)n[nH]2)cc1 | - | ? | - | - | ? | - | . | . | . | .
Cn1nc(N2CCC(NS(=O)(=O)c3ccccc3F)CC2)ccc1=O | . | - | - | - | - | . | . | . | . | .
COc1cccc(NC(=O)c2ccc(-c3nnc4ccc(NC(=O)C5CCC5)cn34)cc2)c1 | - | - | - | - | - | ? | 24µM | ? | - | 22µM
O=C1C(c2c(O)[nH]c3ccccc23)=Nc2ccccc21 | . | . | - | - | . | . | . | . | . | .
O=C(NC1CCN(Cc2ccccc2)CC1)c1cc2n(n1)CC(c1ccc3c(c1)OCO3)OC2 (stereo not given) | - | ? | - | - | ? | 13µM | 22µM | 22µM | - | 17µM
COc1ccc2oc(CNC(=O)c3cc(CC(C)C)nn3C)nc2c1 | - | - | - | - | ? | 13µM | 17µM | 17µM | - | 15µM
SMILES | Luciferase inh | NIH3T3 tox | SNCA expr inh | HEK293 viab | HEK293 tox | NPR1 antag | NPR1 antag cnf | NPR2 antag | FLuc inh counter | GloSensor cGMP
COc1ccc(F)cc1-c1cccc(C(=O)NCCNC(=O)c2ccccc2C)c1 | . | ? | ? | - | ? | . | . | . | . | .
COc1ccc(-c2cc(N3CCC(NC(=O)Cc4ccc(F)cc4)CC3)n[nH]2)cc1 | - | ? | - | - | ? | - | . | . | . | .
COc1cccc(CNc2cc(Cl)nc3ccnn23)c1 | - | 28µM | - | - | ? | ? | 40µM | 35µM | - | 35µM
C=C[C@]1(C)C[C@H](O)[C@@H]2[C@H](OC(=O)[C@@H]2C)C1/C(C)=C/O[C@@H]1O[C@H](CO)[C@@H](O)[C@H](O)[C@H]1O (stereo not given in full) | . | . | . | - | . | . | . | . | . | .
CCOc1ccccc1CN1CCC2(CCN([S+](=O)([O-])c3cccs3)CC2)Oc2ccccc21 | - | ? | - | - | - | - | . | . | . | .
Cc1cccc2c1nc1n2[C@@H](CNCc2ccccc2)COC1 | - | ? | - | - | ? | 20µM | 31µM | 31µM | - | 22µM
Cc1noc(C)c1CCC(=O)NC1CCCc2c1[nH]c1c(Cl)cccc21 (stereo not given) | - | 35µM | - | - | ? | - | ? | ? | - | ?
COc1ccc(OCC2(C)COc3ccc(C(=O)Nc4ccccc4)cc3N2)cc1 (stereo not given) | - | ? | - | - | ? | 25µM | 35µM | 35µM | - | 35µM
O=C1CC2(CCN(C(=O)C3CCN(C(=O)c4ccc(Cl)nc4)CC3)CC2)Oc2ccccc2N1 | . | - | - | - | - | . | . | . | . | .
CCOc1ccccc1CN1CCC2(CCN(C(=O)Nc3ccccc3)CC2)Oc2ccccc21 | - | ? | - | - | ? | - | . | . | . | .
